Screening data as filed in PubChem BioAssay.
CRFBP-R2 agonist: agonists of CRF-BP/CRF-R2 complex, primary screen, cell-based, HEK293, calcium dye fluorescence, uHTS; calcium dye fluorescence (FLIPR); percent of saturating CRF peptide response; 350,000 tested, 0.46% active; AID 588473, 2011; CRF-binding protein / CRF receptor 2 complex (human); activation, % at 13.2 µM;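 active = activation of at least 50%, plus an integration ratio under a set limit after plate pattern correction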
V-ATPase pH: regulators of yeast V-ATPase proton pumping, primary screen, pHLuorin cytosolic pH fluorescence; response, % at 10 µM; AID 504577, 2011; 350,000 tested, 0.37% active; S. cerevisiae; in the data active = response mostly above about 7.3%, no sharp cut-off; inactive = mostly below about 5.4%; also: actives read high
CRFBP-R2 block: antagonists of CRF-BP/CRF-R2 complex, primary screen, cell-based, HEK293, calcium dye fluorescence, uHTS | CRF-induced calcium fluorescence | inhibition, % at 11.8 µM | 350,000 tested, 0.59% active | AID 588475, 2011;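 active = inhibition of the ligand-induced calcium signal above about 50% at the single tested concentration, limit read from the data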
NTR1 agonist: agonists of human NTR1, primary screen, imaging, U2OS cells, beta-arrestin-GFP, high content | 330,000 tested, 0.17% active | AID 493036, 2011 | NTR1-U2OS beta-arrestin-GFP spot imaging, agonist mode | activation, % at 20 µM | Neurotensin receptor type 1 (Homo sapiens), P30989;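 active = activation at or above 40% of the spot to cytoplasm intensity ratio, with at least 20 cells analyzed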
Target sequence (P30989 whole entry, looked up): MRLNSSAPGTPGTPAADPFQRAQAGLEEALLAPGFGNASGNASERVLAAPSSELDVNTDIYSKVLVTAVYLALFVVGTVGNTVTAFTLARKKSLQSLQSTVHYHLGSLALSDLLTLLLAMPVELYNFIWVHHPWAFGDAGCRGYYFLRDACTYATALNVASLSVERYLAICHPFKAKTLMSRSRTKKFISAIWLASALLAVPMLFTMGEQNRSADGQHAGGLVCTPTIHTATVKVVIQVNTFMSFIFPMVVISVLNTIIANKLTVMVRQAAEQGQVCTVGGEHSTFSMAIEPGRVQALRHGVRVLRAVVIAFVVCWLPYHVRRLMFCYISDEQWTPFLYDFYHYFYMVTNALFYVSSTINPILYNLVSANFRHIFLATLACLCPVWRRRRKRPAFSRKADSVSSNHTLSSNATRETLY
VATPase regulator: yeast V-ATPase proton pumping modulators, confirmation, S. cerevisiae, pH-sensitive GFP, second cherry-pick; shares compounds with V-ATPase pH; S. cerevisiae pHLuorin cytosolic pH, V-ATPase proton transport; response, % at 10 µM; 980 tested, 2% active; AID 602197, 2012; in the data active = response above about 24%
Of the large screens only hits and unclear results are named; the others gave an inactive call (follow-up assays come after a bar, where shown). Sampled rows, rich in hits. Any-hit rate of the full collection: about 1.5%.

Nc1cc(=O)[nH]c(SCCOc2ccccc2)n1	none
C[C@H](CO)N1C[C@H](C)[C@@H](CN(C)Cc2cccc3c2OCCCO3)OCc2cnnn2CCCC1=O	V-ATPase pH 9.4 (no result: NTR1 agonist) | VATPase regulator inactive
CCOC(=O)Cn1c(-c2ccccn2)nc2ccccc21	none | VATPase regulator inactive
Cc1c(-n2c(SCC(=O)O)nnc2-c2ccccc2Br)c(=O)n(-c2ccccc2)n1C	V-ATPase pH 7.1 | VATPase regulator inactive
CCOC(=O)N=Nc1c(O)n(CC(=O)OC)c2ccccc12	none | VATPase regulator inactive
COc1ccc(OC)c(-n2c(SCC(=O)NCc3ccco3)nnc2-c2c[nH]c3ccccc23)c1	V-ATPase pH 12.4 | VATPase regulator inactive
Cc1ccsc1C(=O)N1CCCC(C(=O)c2cc(F)ccc2F)C1 (stereo unspecified)	none
COc1ccc(-c2[nH]ncc2CN2CCC(c3ccncc3)CC2)cc1F	none
CS(=O)(=O)N(CC(=O)N1CCCCC1)c1cccc(F)c1	none
Nc1cccc(P(=O)(c2ccccc2)c2ccccc2)c1	V-ATPase pH 9.6 | VATPase regulator inactive
COc1ccc(NC(=O)Nc2nnc(Cc3ccc(OC)c(OC)c3)s2)cc1	none
NC(N)=NN=C1c2ccccc2-c2ccccc21	V-ATPase pH 200.6 | VATPase regulator inactive
COc1ccc(CCNC(=O)c2cc(-c3ccncc3)nc3ccc(S(=O)(=O)N4CCOCC4)cc23)cc1OC	none
CCOC(=O)Cn1c(C)nc2ccccc21	none | VATPase regulator inactive
O=C(COC(=O)/C=C/c1ccc([N+](=O)[O-])cc1)NNC(=O)c1ccccc1	none
CCOC(=O)Cn1c(=O)n(CC(=O)OCC)c2ccccc21	none | VATPase regulator inactive
O=C(O)CCN1C(=O)/C(=C/c2ccc(-c3nc4ccccc4s3)o2)SC1=S	none
CCCN(CC(=O)Nc1ccccc1OC)C(=O)c1ccc(=O)[nH]c1	none
O=C(O)c1ccccc1C(=O)Nc1c(-c2ccccc2)nc2ccccn12	none
CC(C)OC(=O)N(C)C[C@@H]1OCc2ccccc2-c2c(n(C)c3ccccc23)C(=O)N([C@@H](C)CO)C[C@H]1C	none (no result: NTR1 agonist)
O=C(COC(=O)c1ccc(S(=O)(=O)NCc2ccco2)cc1)Nc1ncc(Cl)cc1Cl	none
Cc1cccc(-c2nc(CS(=O)CC(=O)NC3CCCC(C)C3C)c(C)o2)c1 (stereo unspecified)	none
Cc1ccc(C)c(NC(=O)c2ccccc2C(=O)c2ccccc2)c1	none (no result: CRFBP-R2 agonist, V-ATPase pH, CRFBP-R2 block)
C[C@H](O)[C@@H]1C(=O)N2CCc3ccc(N4CCN(C)CC4)cc3[C@@H]2C[C@@H]1N(C)C(=O)c1ccc(C#N)cc1	none (no result: NTR1 agonist)
CCOC(=O)Cn1c(=O)c(-c2ccccc2NC)nc2ccccc21	none | VATPase regulator inactive
CC(C)C(NC(=O)c1ccccc1NC(=O)c1ccccc1)C(=O)NCCCn1ccnc1 (stereo unspecified)	V-ATPase pH 9.5 | VATPase regulator inactive
COc1ccccc1CNC(=O)c1oc2ccc(S(=O)(=O)N3CCCC3)cc2c1C	V-ATPase pH 7.2 | VATPase regulator inactive
CC(C)(C)NC(=O)c1cc2c(ccc3ccccc32)oc1=O	V-ATPase pH 8.9 | VATPase regulator inactive
Cc1ccccc1NC(=O)N(CCc1nc2ccccc2[nH]1)Cc1ccccc1	V-ATPase pH 11.5 | VATPase regulator inactive
COc1ccccc1C/C(N)=N/OC(=O)c1ccc2c(c1)OCO2	V-ATPase pH 8.5 | VATPase regulator inactive
COC(=O)c1ccc(NC(=O)c2snnc2-c2ccccc2)cc1	V-ATPase pH 8.2 | VATPase regulator inactive
O=C(Nc1ccccc1)N1CCN(S(=O)(=O)c2ccccc2)CC1	none
CCOC(=O)CC(=O)CSc1nnc2c(n1)[nH]c1ccccc12	none | VATPase regulator inactive
O=C1c2cccc3c(O)ccc(c23)C(=O)N1c1ccc(Cl)cc1	none
CCc1cccc(CC)c1NC(=S)Nc1ccccc1	none
Cc1cc(NC(=O)C(C)SCC(=O)Nc2ccccc2C(C)(C)C)no1 (stereo unspecified)	V-ATPase pH 9.9 | VATPase regulator inactive
CCN(CC)S(=O)(=O)c1ccc2c(c1)N(CC(=O)NCc1ccccn1)C(=O)CO2	none
Cc1cc(C)cc(NS(=O)(=O)c2ccc3oc(=O)ccc3c2)c1	V-ATPase pH 13.6 | VATPase regulator inactive
CCn1c(Cc2ccccc2)nnc1SCC(=O)c1cccc([N+](=O)[O-])c1	none
Cc1cc(C(=O)N2CCN(c3ccc([N+](=O)[O-])cc3)CC2)c(C)o1	none
CC(=O)c1cccc(NS(=O)(=O)N2CCCCC2)c1	V-ATPase pH 16.5 | VATPase regulator inactive
COc1ccc(Cl)c(OC)c1C(=O)NC(=O)Nc1c(F)cc(F)cc1F	none
Cn1c(=O)c2sccc2n(Cc2cccc(Br)c2)c1=O	none
CC(=O)c1ccc(OC(C)C)c(Cc2c(O)nc(N)[nH]c2=O)c1	none
COc1ccccc1N1CCN(C2CCCN(S(=O)(=O)c3ccc(C)cc3)C2)CC1 (stereo unspecified)	V-ATPase pH 10.3 | VATPase regulator inactive
COc1ccc(NC(=O)CN(C)C(=O)C(C)Oc2ccc(Br)cc2)cc1 (stereo unspecified)	none
CCN1C(=O)[C@H]2[C@@H](c3ccc(Cl)cc3)N3C(=O)CN(CC4CC4)C(=O)[C@@]3(Cc3ccccc3)[C@H]2C1=O	none
O=C(Cc1ccccc1)Nc1nc2ccccc2[nH]1	none
Cc1nn(-c2ccc(Cl)cn2)c2c1C(=O)CC(C)(C)C2Br (stereo unspecified)	none (no result: NTR1 agonist)
O=C(O)c1ccc2c(c1)S(=O)(=O)c1cc(N3CCN(c4ncccn4)CC3)ccc1C2=O	none (no result: NTR1 agonist)
CCCCCCOC(=O)C[N+](C)(C)CCOC1CC2CCC1(C)C2(C)C (stereo unspecified)	V-ATPase pH 11.9, NTR1 agonist 40.2 | VATPase regulator inactive
Cc1ccc(CCNS(=O)(=O)c2cc3c(cc2C)n(C)c(=O)c(=O)n3C)cc1	V-ATPase pH 10.1 | VATPase regulator inactive
COc1ccc([N+](=O)[O-])cc1N(CC(=O)N1CCN(Cc2ccccc2)CC1)S(C)(=O)=O	V-ATPase pH 8.8 | VATPase regulator inactive
Fc1ccccc1C(c1nnnn1C1CCCC1)N1CCN(Cc2ccccc2)CC1 (stereo unspecified)	none
CCOC(=O)c1c(NC(=O)COC(=O)CCNS(=O)(=O)c2ccccc2)sc(C(=O)NC)c1C	V-ATPase pH 9.8 (no result: NTR1 agonist) | VATPase regulator inactive
COc1ccc(NC(=O)CN(c2c(C)cccc2C)S(C)(=O)=O)cc1	none
Cc1nc2ccsc2c(=O)n1-c1ccc(Cl)cc1	none | VATPase regulator inactive
CC(C)c1ccc(NC(=O)/C(C#N)=C/c2ccncc2)cc1	V-ATPase pH 13.0 | VATPase regulator inactive
O=C(COC(=O)c1ccncc1)Nc1cc(Cl)c(Cl)cc1Cl	none (no result: CRFBP-R2 agonist, V-ATPase pH, CRFBP-R2 block)
CN1CCN(c2nc3c(c(=O)n(C)c(=O)n3C)n2Cc2ccc(Cl)cc2)CC1	V-ATPase pH 8.0 | VATPase regulator inactive
O=C(c1cccnc1)N1CCN(Cc2ccc3ccccc3c2)CC1	V-ATPase pH 10.0 | VATPase regulator inactive
CC[C@@]1(O)C(=O)OCc2c1cc1n(c2=O)Cc2cc3c(N)cccc3nc2-1	none
COC(=O)C(C)Oc1ccc(-c2nccc(-c3ccccn3)n2)cc1 (stereo unspecified)	none
Cc1ccc(-c2nnc(-n3ncc(C#N)c3N)c3ccccc23)cc1C	V-ATPase pH 9.9 | VATPase regulator inactive
CCOC(=O)Cn1c(C(C)=O)nc2ccccc21	none | VATPase regulator inactive
Cc1ccccc1CNC(=O)c1ccccc1NS(C)(=O)=O	none
